Results taken from PubChem BioAssay (Tox21).
Values joined by “and” are separate entries in the source; they are usually repeats but may differ in a detail not shown here. Identical values can stand only once. Results filed as inconclusive are left out. Some compounds were tested as several samples or in several runs, with calls that do not always agree. Active and inactive are the calls of the source. Unless noted, calls follow the shape of the dose curve; as a rule, active = well fitted curve in the direction sought with a large enough effect in the repeat runs; inconclusive = weak or mixed curves; inactive = no such curve, though single readings can be large; an effect the other way counts as inactive or inconclusive.

Experiments:
[1] = qHTS assay to identify small molecule antagonists of the progesterone receptor (PR) signaling pathway - cell viability counter screen (AID 1346798); also: series mostly up to about 92 µM; nearly all actives have a fitted effect of over 50% in size
How it was run: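 Following a 4 hr attachment, PR-UAS-bla HEK293T cells in charcoal-stripped FBS medium were exposed to compounds with R5020 for 16 hr; CellTiter-Glo was added and luminescence read after 30 min at room temperature.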

[2] = qHTS assay to identify small molecule agonists of the progesterone receptor (PR) signaling pathway - cell viability counter screen (AID 1346799; calls by dose curve; also: nearly all actives have a fitted effect of over 45% in size; also: potency is read from the fitted curve at half-maximal effect)
How it was run: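 Here, 3,000 PR-UAS-bla HEK293T cells per well were treated with compounds for 16 hr after a 6 hr preincubation at 37C and 5% CO2; cell viability is the CellTiter-Glo luminescence signal.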

[3] = qHTS assay to identify small molecule antagonists of the TGF-beta/Smad signaling pathway - cell viability counter screen (AID 1346824); also: nearly all actives have a fitted effect of over 50% in size
How it was run: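 SBE-bla HEK 293T cells, incubated overnight, then compound plus 0.25 ng/mL TGF-beta1 (stock added) for 5 hr at 37 C. Viability was read in the same wells by CellTiter-Glo luminescence after 30 min at room temperature.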

[4] = qHTS assay to identify small molecule agonists of the TGF-beta/Smad signaling pathway - cell viability counter screen (AID 1346829); also: top concentration of the series differs between compounds; nearly all actives have a fitted effect of over 45% in size
How it was run: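 Cytotoxicity counter screen: CellTiter-Glo luminescence (30 min, room temperature) measured in the SBE-bla HEK 293T reporter wells after 5 hr compound treatment at 37 C and the 2 hr substrate step.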

[5] = qHTS assay to identify small molecule agonists of the TGF-beta/Smad signaling pathway (AID 1346859; active = well fitted activation curve with a large enough effect in the signal ratio in the repeat runs, not every such curve was filed as active; the % refers to the signal ratio; also: series mostly up to about 77 µM)
How it was run: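 Each well held 4,000 SBE-bla HEK 293T cells incubated overnight before compound addition; 5 hr later the cleavable FRET substrate went on for 2 hr at room temperature, and fluorescence was read at two emissions.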

[6] = Human pregnane X receptor (PXR) small molecule agonists, qHTS cell viability counter screen (AID 1346977); also: nearly all actives have a fitted effect of over 50% in size; also: potency is read from the fitted curve at half-maximal effect
How it was run: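 Tox21 qHTS format; PXR-Luc HepG2, 2,000/well, charcoal-stripped FBS 5%. Cpd exposure 24hr. Read: CellTiter-Fluor fluorescence, multiplexed with luciferase.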

[7] = Caspase-3/7 induction in HepG2 cells by small molecules, qHTS assay (AID 1346978); also: nearly all actives have a fitted effect of over 15% in size
How it was run: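 Wild-type HepG2 cells, 2,000/well, settled 5 hr at 37 C and 5% CO2, then compound-treated for 17 hr; caspase-3/7 activity read by luminescent Caspase-Glo 3/7 after 30 min at room temperature.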

[8] = Caspase-3/7 induction in CHO-K1 cells by small molecules, qHTS cell viability counter screen (AID 1346979); also: nearly all actives have a fitted effect of over 35% in size; also: potency is read from the fitted curve at half-maximal effect
How it was run: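 CellTiter-Fluor viability check, qHTS format: wild-type CHO-K1, 16hr compound treatment, 1hr reagent incubation, fluorescence read.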

[9] = target: Thyrotropin-releasing hormone receptor (Homo sapiens) (UniProt P34981); assay: qHTS assay to identify small molecule antagonists of the thyrotropin-releasing hormone receptor (TRHR) signaling pathway (AID 1346877; active = well fitted inhibition curve with a large enough effect in the repeat runs, not every such curve was filed as active; also: series mostly up to about 51 µM)
Thyrotropin-releasing hormone receptor (Homo sapiens), sequence (P34981 whole entry, looked up): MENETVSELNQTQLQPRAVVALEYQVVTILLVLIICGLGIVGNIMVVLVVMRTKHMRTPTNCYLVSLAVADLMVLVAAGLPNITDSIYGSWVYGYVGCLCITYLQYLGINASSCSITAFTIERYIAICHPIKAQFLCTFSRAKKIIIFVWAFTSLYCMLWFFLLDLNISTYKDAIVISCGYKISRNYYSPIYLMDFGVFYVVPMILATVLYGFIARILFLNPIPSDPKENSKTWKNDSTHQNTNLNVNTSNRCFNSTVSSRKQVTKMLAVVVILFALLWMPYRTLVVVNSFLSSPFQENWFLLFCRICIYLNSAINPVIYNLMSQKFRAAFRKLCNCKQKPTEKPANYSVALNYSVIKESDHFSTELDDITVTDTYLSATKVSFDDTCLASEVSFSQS
How it was run: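 Antagonism is measured as suppression of the calcium response to 1 nM TRH in TRHR-HEK293 cells that have been dye-loaded for 2 h at 37 °C after overnight plating. Each compound is tested at 15 concentrations in triplicate.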

[10] = target: Thyrotropin-releasing hormone receptor (Homo sapiens) (UniProt P34981); assay: qHTS assay to identify small molecule agonists of the thyrotropin-releasing hormone receptor (TRHR) signaling pathway (AID 1346891; calls by dose curve; also: series mostly up to about 58 µM)
How it was run: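 Screening of agonists relied on calcium signalling in HEK293 cells expressing human TRHR: dye loading 2 h at 37 °C preceded compound addition and a 3-min fluorescence time course.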

Measured: Potency

COC(=O)NS(=O)(=O)c1ccc(N)cc1
inactive: [1] | [2] | [3] | [4] | [5] | [6] | [7] | [8]

Nc1ccc(Cc2ccc(N)cc2)cc1
inactive: [1] | [2] | [4] | [5] | [9] | [10] | [6] | [7] | [8]

O=C(NC(=O)c1c(F)cccc1F)Nc1cc(Cl)c(OC(F)(F)C(F)C(F)(F)F)cc1Cl (configuration not stated)
inactive: [1] | [3] | [4] | [5] | [9] | [10] | [6] | [7] | [8]

NCCc1ccc(O)cc1
21.5 µM (active) and inactive: [2]
inactive: [1] | [4] | [5] | [9] | [10] | [6] | [7] | [8]

CCOP(=S)(OCC)Oc1cnc2ccccc2n1
inactive: [1] | [3] | [4] | [5] | [9] | [10] | [6] | [7] | [8]

O=[N+]([O-])c1ccc([As](=O)(O)O)cc1
inactive: [1] | [2] | [4] | [5] | [9] | [10] | [6] | [7] | [8]

COP(N)(=O)SC (configuration not stated)
inactive: [1] | [2] | [4] | [5] | [9] | [10] | [6] | [7] | [8]

CC(C)N1C(=O)c2ccccc2NS1(=O)=O
inactive: [1] | [2] | [3] | [4] | [5] | [6] | [7] | [8]

CC(C)(Cl)Cl
inactive: [1] | [2] | [4] | [5] | [9] | [10] | [6] | [7] | [8]

NCC(O)c1ccc(O)cc1 (configuration not stated)
inactive: [1] | [2] | [4] | [5] | [9] | [10] | [6] | [7] | [8]

c1cc2c3c(cccc3c1)CC2
inactive: [1] | [3] | [4] | [5] | [9] | [10] | [6] | [7] | [8]

Cn1cc(-c2ccccc2)c(=O)c(-c2cccc(C(F)(F)F)c2)c1
inactive: [1] | [2] | [4] | [5] | [9] | [10] | [6] | [7]

c1ccc(OP(Oc2ccccc2)Oc2ccccc2)cc1
inactive: [1] | [3] | [4] | [5] | [9] | [10] | [6] | [7] | [8]

C#CCN(C)[C@H](C)Cc1ccccc1
inactive: [1] | [3] | [4] | [5] | [9] | [10] | [6] | [7] | [8]

Nc1c(Cl)c(Cl)nc(C(=O)O)c1Cl
inactive: [1] | [2] | [4] | [9] | [10] | [6] | [7] | [8]

CCOP(=S)(OCC)SCCSCC
inactive: [1] | [2] | [4] | [5] | [9] | [10] | [6] | [7] | [8]

CC(Br)C(=O)O (configuration not stated)
inactive: [1] | [2] | [4] | [5] | [9] | [10] | [6] | [7] | [8]

COCCl
39.8 µM (active) and inactive: [6]
20.1 µM (active) and inactive: [8]
inactive: [1] | [2] | [4] | [5] | [7]

COc1ccc2c3c1O[C@H]1[C@@H](O)C=C[C@H]4[C@@H](C2)N(C)CC[C@@]341
60.1 µM (active) and inactive: [8]
inactive: [1] | [2] | [4] | [5] | [7]
67.5 µM (active) and inactive: [6]

O=Cc1cccc(Oc2ccccc2)c1
inactive: [1] | [2] | [3] | [4] | [5] | [6] | [7] | [8]

c1ccc2c(c1)Oc1ccccc1O2
inactive: [1] | [2] | [4] | [5] | [6] | [7] | [8]

CN=C=S
inactive: [1] | [3] | [4] | [5] | [9] | [10] | [6] | [7] | [8]

CC(C)=C[C@@H]1[C@@H](C(=O)OCc2coc(Cc3ccccc3)c2)C1(C)C
inactive: [1] | [2] | [4] | [5] | [6] | [7] | [8]

O=NN1CCCCCCC1
inactive: [1] | [4] | [5] | [9] | [10] | [6] | [7] | [8]

C1CC2OC2CC1C1CO1 (configuration not stated)
inactive: [1] | [4] | [5] | [6] | [7] | [8]

CCCC1COC(Cn2cncn2)(c2ccc(Cl)cc2Cl)O1 (configuration not stated)
active: [8] 62.3 µM and 68.6 µM
inactive: [4] | [5] | [9] | [10] | [7]

O=[N+]([O-])c1ccccc1
inactive: [1] | [4] | [5] | [9] | [10] | [6] | [7] | [8]

O=c1ccc(=O)[nH][nH]1
inactive: [1] | [4] | [5] | [6] | [7] | [8]

BrCCBr
inactive: [1] | [3] | [4] | [5] | [9] | [10] | [6] | [7] | [8]
